# Reference: article PMC5540273 (PLoS ONE, 2017)
# Values joined by “and” are separate entries in the source; they are usually repeats but may differ in a detail not shown here. Equal entries are not always repeated. Where two headings read alike, the source gives them in different places.
# What was measured:
# [1] = test system: MAP4K4; conditions: concentration: 1 μM, replicates: in singlicate; n = 1
# [2] = test system: MAP4K5; conditions: concentration: 1 μM, replicates: in singlicate; n = 1
# [3] = test system: MAPKAPK2; conditions: n = 1
# [4] = test system: MAPKAPK5; conditions: concentration: 1 μM, replicates: in singlicate; n = 1
# [5] = test system: MARK1; conditions: n = 1
# [6] = test system: MARK2; conditions: concentration: 1 μM, replicates: in singlicate; n = 1
# [7] = test system: MARK3; conditions: concentration: 1 μM, replicates: in singlicate; n = 1
# [8] = test system: MARK4; conditions: n = 1
# [9] = test system: MAST1; conditions: concentration: 1 μM, replicates: in singlicate; n = 1
# [10] = test system: T1, MEK1; conditions: concentration: 1 μM, replicates: in singlicate; n = 1
# T1 construct: gene MAP2K1
# [11] = concentration: 1 μM, replicates: in singlicate
# [12] = concentration: 1 μM,replicates: in singlicate, 1 µM
# 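Also: KINOMEscan kinase panel screen.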
Compound,%Inh [1] [%],%Inh [2] [%],"%Inh [3, 11] [%]",%Inh [4] [%],"%Inh [5, 11] [%]",%Inh [6] [%],%Inh [7] [%],"%Inh [8, 11] [%]",%Inh [9] [%],%Inh [10] [%],"%Inh [3, 12]","%Inh [5, 12]","%Inh [8, 12]"
COc1cc2ncnc(Nc3ccc4nc(-c5ccccc5)[nH]c4c3)c2cc1OC.Cl [GW282450],0,0,24,0,0,0,0,0,0,0,–,–,–
CCn1c(-c2ccccn2)nc2cnccc21 [SB-736398],0,1,21,0,0,0,3,8,47,0,–,–,–
COC(=O)c1c(-c2ccccc2)c2cc(C(=O)O)ccc2c(=O)n1Cc1ccccc1,0,7,3,0,0,3,0,0,0,0,–,–,–
Cc1nnc(-c2ccc3occ(-c4ccc(S(C)=O)cc4)c3c2)[nH]1 (centres unmarked),0,0,0,20,21,22,0,19,7,8,–,–,–
CSc1nn2c(=O)cc(N3CCOCC3)nc2n1Cc1cccc(C(F)(F)F)c1C [GSK2363608],0,0,–,0,–,0,0,–,0,0,2% and 27%,9% and 0%,15% and 0%
Cc1c(Cn2ccn3c(=O)cc(N4CCOCC4)nc23)cccc1C(F)(F)F [GSK2289044],0,0,4,0,0,5,2,0,0,0,–,–,–
Cc1cccc(-c2nc(-c3ccc(S(C)(=O)=O)cc3)sc2-c2ccnc(NCCc3ccccc3)c2)c1,0,0,0,0,0,11,0,0,0,0,–,–,–
COc1cccc(-c2cc(-c3c[nH]nc3-c3ccccn3)ccn2)c1 [GW680338],40,1,0,1,0,12,0,0,0,16,–,–,–
Cn1ccc2ncnc(Oc3cccc(C(=O)Nc4ccccc4)c3)c21,8,0,0,12,13,0,0,6,35,1,–,–,–
Cl.NC(=O)c1cccc(Nc2nccc(Nc3ccc(Oc4cccc(Cl)c4)c(Cl)c3)n2)c1 [GW659008],18,33,8,0,13,0,0,24,5,0,–,–,–
COc1ccc(Nc2nccc(NCCNC(=O)Nc3ccccc3F)n2)cc1 [GSK1379901],0,0,25,0,0,0,0,11,0,0,–,–,–
Cl.c1ccc(-c2n[nH]cc2-c2ccnc(-c3ccc(CN4CCOCC4)cc3)c2)nc1 [GW776245],0,0,13,0,0,6,1,28,0,14,–,–,–
O=C(Nc1ccccc1)Nc1cccc(Oc2ccc3nccn3n2)c1,0,0,0,0,2,39,0,9,0,0,–,–,–
COC(=O)c1c(-c2ccccc2)c2cc(OC)ccc2c(=O)n1Cc1ccccc1,0,0,10,0,19,21,0,22,20,0,–,–,–
Nc1nc(-c2nccs2)c(-c2ccnc3ccccc23)s1 [GW693542],4,0,28,0,0,0,0,1,0,0,–,–,–
CC(C)(C)c1ccc(C(=O)Nc2cn3cc(-c4cccnc4)ccc3n2)cc1,15,0,0,0,36,27,0,38,0,3,–,–,–
COc1cc(Nc2nccc(N3CCC(NC(=O)Nc4cc(C)ccc4C)C3)n2)cc(OC)c1OC (centres unmarked) [GSK1379762],0,0,10,0,0,0,8,9,2,0,–,–,–
Cc1ccc(C(=O)Nc2ccc(Nc3ccnc4cc(-c5ccccn5)ccc34)cc2O)cc1.Cl [GW440146],0,70,18,0,0,0,2,4,0,0,–,–,–
Cc1cc(N2Cc3ccccc3C2)nc(Nc2ccc(S(=O)(=O)N3CCOCC3)cc2)n1.Cl [GSK1669917],0,0,4,0,0,0,12,0,0,0,–,–,–
CN(C)CCN(C)C(=O)c1cc(-c2ccncc2)c(-c2ccc(Cl)c(O)c2)o1.Cl.Cl [SB-710397],18,0,2,0,0,0,0,0,10,0,–,–,–
